In PubChem BioAssay AID1307 (SRMLSC, 2008) one finds max inhibition data, which are given here for 48 compounds.

The structures appear in SMILES notation. The whole screen tested about 1,200 compounds, of which fewer than 10 were called active. These entries were drawn from the full list. Results with a measured potency or affinity are listed apart. A number with no mark means an inactive call.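 The calls were made as follows: active = inhibition reaching a set limit at one or more tested concentrations; inactive = inhibition under that limit at every dose.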

The experiment in a line: RAM pathway signaling blockade in S. cerevisiae – dose response (AID 1307).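 Also: 0% = DMSO vehicle wells and 100% = 10 µM 1-NA-PP1 control; higher inhibition means more yeast growth since RAM block rescues cells from 5-FOA.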 The conditions noted are these: S. cerevisiae RAM network URA3 reporter, 5-FOA growth OD615, stronger effect = higher value, yeast express analog-sensitive mutant Cbk1 kinase; at 100 µM unless noted.
Regarding `Cc1[nH]c2ccccc2c1/C=C/c1nc2ccccc2c(=O)n1-c1ccc([N+](=O)[O-])cc1`, the max inhibition is 6.44%.
Then `N#Cc1nc(COc2ccccc2)oc1N1CCN(c2cccc(Cl)c2)CC1`, with 3.36% [at 50 µM]; and `O=C(COC(=O)c1ccc(-c2ccccc2)cc1)Nc1ccccc1-c1ccccc1`, with 4.8% [at 50 µM]; and `CC(C)(C)OC(=O)NCCCCCNC(=O)c1[nH]cnc1C(=O)N[C@@H](Cc1ccccc1)C(=O)OCc1ccccc1`, with 6.61%.
Under `CCOc1ccc(NS(=O)(=O)c2ccc(NC(=S)NC(=O)CC(C)C)cc2)cc1` stands 3.65% [at 0.196 µM]; under `COc1cc(CC(NC(C)=O)C(=O)NC2CCN(c3c(Cc4ccccc4)c(C)nc4ncnn34)CC2)cc(OC)c1` (stereo not drawn), 3.02% [at 25 µM]; under `O=C(/C=C/c1ccccc1)N1CCN(c2cccc(Cl)n2)CC1`, 6.02%.
On to `CCOC(=O)c1c(C)[nH]c(C(=O)C(C)Sc2ccc(Cl)cc2)c1C` (stereo not drawn), for which the max inhibition is 2.41% [at 12.5 µM].
In the case of `O=C(CSCc1ccc(Cl)cc1)Nc1cccc(C(=O)Nc2ccccc2C(=O)O)c1`, the max inhibition was 1.32% [at 0.196 µM].
Consider `CCOc1ccc(NC(=O)CSc2nnc(-c3ccccc3Cl)n2Cc2ccco2)cc1`, for which the max inhibition is 1.32% [at 0.782 µM].
For `C=CCN1C(=O)C(Cc2ccc(C)cc2)S/C1=N/N=C/c1ccco1` (stereo not drawn), the max inhibition was 6.91%.
With `CC(=O)c1cc(C(=O)c2ccccc2)sc1Nc1ccccc1`, the max inhibition is 6.93%.
With `CCOC(=O)c1c(-c2cccc([N+](=O)[O-])c2)csc1NC(=O)CCCOc1ccccc1OC`, the max inhibition is 2.67% [at 50 µM].
Then `COc1ccc(CN(CCC(c2ccccc2)c2ccco2)C(=O)c2ccco2)cc1` (stereo not drawn), with 4.81% [at 6.25 µM].
Turning to `COc1ccccc1NC(=O)C(Sc1ccccc1)c1ccccc1` (stereo not drawn), the max inhibition is 2.18% [at 50 µM].
Regarding `CCOC(=O)/C(=C/c1ccc(N2CCC(c3ccccc3)=N2)cc1)C(C)=O`, the max inhibition is 3.75%.
Regarding `O=C(COC(=O)C1(c2ccccc2F)CCCC1)Nc1ncc(C(F)(F)F)cc1Cl`, the max inhibition is 2.79% [at 0.196 µM].
As for `CCOC(=O)c1cnc(SC)nc1Oc1cccc(NC(=O)c2ccc(C)cc2)c1`, the max inhibition is 5.83% [at 50 µM].
Take `CCCC(CCC)=NNc1ccc(S(=O)(=O)Nc2ccccc2OC)cc1[N+](=O)[O-]`: the max inhibition is 3.78% [at 0.391 µM].
For the compound `Cc1cccc(COCC(Cc2ccccc2)N2CCN(C(=O)c3ccc(C(F)(F)F)cc3)CCC2=O)c1` (stereo not drawn), the max inhibition is 3.28% [at 0.782 µM].
As for `Cc1ccc(NC(=O)COC(=O)CCC(=O)c2ccc(C(C)(C)C)cc2)c([N+](=O)[O-])c1`, the max inhibition is 2.67% [at 0.196 µM].
Regarding `CCOC(=O)c1sc(NC(=O)CCCn2nc([N+](=O)[O-])cc2C)c(C(=O)OCC)c1C`, the max inhibition was 4.45% [at 0.782 µM].
For the compound `CCCCCCCCNC(=O)/C(C#N)=C/c1ccc(SC)cc1`, the max inhibition was 5.43%.
As to `CCOC(=O)C(C)(C)N(Cc1cccc(C)c1)S(=O)(=O)c1cccc([N+](=O)[O-])c1`, the max inhibition was 2.41% [at 50 µM].
As to `O=C(Nc1ccccc1-c1nnc(SCc2ccccc2)o1)c1ccccc1`, the max inhibition is 4.39% [at 3.125 µM].
Take `Cc1ccc(-n2c(O)c(/C=N/c3ncn[nH]3)c3ccccc3c2=O)cc1`: the max inhibition was 10.6%.
For `COc1ccc(/C=C(\C#N)C(=O)NCCc2ccccc2)cc1OCc1ccccc1`, the max inhibition is 4.42% [at 1.563 µM].
Take `CCOC(=O)C1=C(c2ccccc2)N=c2s/c(=C\c3cc(OC)c(OC)c(OC)c3)c(=O)n2C1c1cccs1` (stereo not drawn): the max inhibition is 14.2%.
With `O=C(COC(=O)c1cc(Cl)ccc1[N+](=O)[O-])NCc1ccc(Cl)cc1Cl`, the max inhibition is 4.62% [at 1.563 µM].
As to `C=CCSc1nnc(CCCCCN2C(=O)c3cccc4cccc(c34)C2=O)o1`, the max inhibition was 6.81%.
Turning to `Cc1ccc(/C=C/c2ccc(=O)n(Cc3ccccc3Cl)n2)cc1`, the max inhibition was 3.92% [at 3.125 µM].
Turning to `O=C(/C=C/c1cccc(C(F)(F)F)c1)Nc1cccc(C(F)(F)F)c1`, the max inhibition is 2.77% [at 12.5 µM].
For `COc1ccc(C(=O)/C=C/c2ccc(OC)c(COc3ccccc3F)c2)cc1`, the max inhibition was 3.26% [at 12.5 µM].
As for `S=C(NCCC(c1ccccc1)c1ccccc1)Nc1ccccc1Cl`, the max inhibition was 2.81%.
On to `Cc1ccc(NC(=O)Cc2ccc(Cl)c(Cl)c2)cc1S(=O)(=O)N(C)C`, for which the max inhibition is 1.65%.
Then `CCN(CC)S(=O)(=O)c1cccc(C(=O)OCC(=O)c2ccc3c(c2)OCCO3)c1`, with 3.81% [at 6.25 µM]; and `CC(C)Cn1c(N)c(-c2nc(C(C)C)c(C(=O)c3ccccc3F)s2)c(=O)n(C)c1=O`, with 7.65%; and `COc1cccc(CN(Cc2ccccc2F)S(=O)(=O)c2ccc(S(=O)(=O)NCc3ccccc3)cc2)c1`, with 4.33%.
Turning to `COc1cccc(CN(Cc2ccco2)C(c2ccc(F)cc2)c2nnnn2C(C)(C)C)c1` (stereo not drawn), the max inhibition is 5.18%.
`O=C(COC(=O)c1ccc(CSc2ccc(Cl)cc2)cc1)Nc1ccccc1`: the max inhibition was 4.59%.
As for `CCOC(=O)c1c(-c2ccc(OC)cc2)csc1NC(=O)CSc1ccccc1`, the max inhibition is 5.06%.
On to `C=C(C)CNC(=S)Nc1nc2c(cc1C(=O)OCC)CCCC2`, for which the max inhibition is 2.44% [at 25 µM].
Turning to `COC(=O)c1cc(=O)n(CCc2ccccc2)c(=Nc2ccc(F)cc2)s1`, the max inhibition was 4.08% [at 50 µM].
Under `O=C(O)CSc1nc(-c2ccc(Cl)cc2)nc2c1oc1ccccc12` stands 6.31% [at 50 µM].
For the compound `COc1ccc(OC)c(NC(=O)C(Sc2ccccc2)c2ccccc2)c1` (stereo not drawn), the max inhibition was 4.44% [at 50 µM].
With `O=C(Nc1ccccc1-c1nnc(SCc2ccccc2Cl)o1)c1ccccc1`, the max inhibition is 2.67% [at 50 µM].
For `Cc1ccccc1N1C(=O)CC1(C#N)c1ccc(OCc2ccccc2)cc1` (stereo not drawn), the max inhibition is 3.12% [at 50 µM].
For `O=C(CC12CC3CC(CC(C3)C1)C2)NC(=S)NCc1ccco1`, the max inhibition is 5.22% [at 50 µM].
